In the library only some 6.4% were active in any assay of this set; here they are far more common.
VP16 counter – VP16 counterscreen qHTS for inhibitors of ROR gamma transcriptional activity; Drosophila S2 Gal4-VP16 UAS-luciferase, luminescence, 20 h; Potency, µM (doses to about 53.6 µM), most hits filed as inhibitors; 310,000 compounds, 3.5% hits; AID 2546, 2010;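 note: Gal4-VP16 expression switched on by copper sulfate through the metallothionein promoter; nearly all actives have a fitted effect of over 50% in size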
RORg inh – qHTS for inhibitors of ROR gamma transcriptional activity. Drosophila S2 Gal4-RORgamma UAS-luciferase reporter, 20 h. Potency, µM (series often up to 53.6 µM), most hits filed as inhibitors. Nuclear receptor ROR-gamma (Mus musculus), P51450. 310,000 compounds, 5.4% hits; note: nearly all actives have a fitted effect of over 60% in size
Target sequence (P51450 whole entry, looked up, the tested form may be a part): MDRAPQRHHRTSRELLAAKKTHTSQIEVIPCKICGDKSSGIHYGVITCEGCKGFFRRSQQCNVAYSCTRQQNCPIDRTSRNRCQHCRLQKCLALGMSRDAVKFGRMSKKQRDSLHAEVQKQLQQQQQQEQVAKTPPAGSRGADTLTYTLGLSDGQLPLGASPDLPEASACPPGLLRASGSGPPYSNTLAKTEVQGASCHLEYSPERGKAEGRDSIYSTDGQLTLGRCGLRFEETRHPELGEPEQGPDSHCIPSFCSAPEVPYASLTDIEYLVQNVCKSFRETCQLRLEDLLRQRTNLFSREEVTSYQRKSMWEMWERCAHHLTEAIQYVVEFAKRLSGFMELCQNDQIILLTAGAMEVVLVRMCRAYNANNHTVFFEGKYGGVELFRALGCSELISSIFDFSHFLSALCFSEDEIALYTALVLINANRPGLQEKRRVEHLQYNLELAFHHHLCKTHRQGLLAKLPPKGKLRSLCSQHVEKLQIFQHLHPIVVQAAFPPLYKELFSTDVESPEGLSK
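Stable Schneider cell line, Gal4 DNA-binding domain fused to ROR gamma, UAS-luciferase. Cmpd 1 hr RT → CuSO4 700 uM final → 20 hr RT → luciferase reagent 10 min → luminescence.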
KinaseGlo FLuc – Counterscreen for Luciferase (Kinase-Glo TM) Inhibition; Luciferin 4-monooxygenase (Photuris pensylvanica), Q27757; Kinase-Glo luciferase, ATP luminescence, 8 min; Potency, µM (top dose mostly 38.3 µM), hits mostly inhibitors; 200,000 compounds, 0.28% hits; note: nearly all actives have a fitted effect of over 60% in size
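Compounds were added to a substrate mix at pH 7.2 (50 mM imidazole, 10 uM ATP, within the enzyme's linear range), followed by Kinase-Glo detection reagent; luminescence was measured after 8 minutes at ambient temperature.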
A number is an active result; - = inactive; ? = inconclusive; . = no result shown; [ ] = remark or other dose. Calls come from the whole dose curve; as a rule, active = well fitted curve in the direction sought with a large enough effect; inconclusive = small, poorly fitted or top-dose-only effect, or another doubt; inactive = no such curve, though single readings can be large; an effect the other way counts as inactive or inconclusive.

SMILES	VP16 counter	RORg inh	KinaseGlo FLuc
CC(=O)Nc1ccc(C(=O)Cn2c3[n+](c4c(F)c(F)ccc42)CCCCC3)cc1	-	-	.
N/C(=N\OC(=O)c1ccc2ccccc2c1)c1ccccn1	7.9µM	4.5µM	11µM
COc1ccc2cc(C(=O)C3CCCN(Cc4ccccn4)C3)ccc2c1 (centres undefined)	?	3.16µM	-
CCOc1cc(NC(=S)NCC(C)C)c(OCC)cc1NC(=O)c1ccco1	7.9µM	5µM	-
CCCOc1cccc(-c2cc(C(=O)N/N=C/c3ccccn3)c3ccccc3n2)c1	1.3µM	1µM	.
Cc1nn(CC(=O)N2CCC(C(N)=O)CC2)c(=O)c2nn(-c3ccccc3)c(C)c12	-	-	.
O=C1C=C(O)CC(c2ccc(Cl)cc2)C1 (centres undefined)	-	-	-
O=C(O)c1cc2c(cc1S(=O)(=O)O)[C@H]1[C@@H](C3[C@H]2[C@@]2(Cl)C(Cl)=C(Cl)C3(Cl)C2(Cl)Cl)[C@]2(Cl)C(Cl)=C(Cl)C1(Cl)C2(Cl)Cl (some centres undefined)	.	.	-[7.66 µM]
CC(C)CC(CSc1ccc(Br)cc1)N1CCN(C)CCC1=O (centres undefined)	-	-	.
O=C1CCCc2ccccc2N1Cc1c(Cl)cccc1Cl	?	1.8µM	-
CCOC(=O)c1c(NC(C)=O)sc2c1CCN(Cc1ccccc1)C2	-	-	.
Cc1ccc(Sc2ncccc2C(=O)N(C)Cc2cccs2)c(C)c1	-	-	.
O=[N+]([O-])c1cc(C(F)(F)F)cc([N+](=O)[O-])c1N1CCCNCC1	-	-	-
CCCCC(=O)NC(=S)NNC(=O)CCc1ccccc1	-	11µM	.
CC(C)c1ccc(O)c(NC(=S)NC(=O)CCc2ccccc2)c1	-	13µM	-
CC(C)(C)c1cc(C(=O)N/N=C/c2ccc(F)cc2)n(-c2ccccc2)n1	-[0.365 µM]	-	-
CCN1CCCC1Cn1c(-c2ccccc2)nc2c(N3CCOCC3)nc(C)nc21 (centres undefined)	-	-	-
C=CCOc1c(CNc2cccc(C(=O)O)c2)cccc1OC	?	10µM	-
CC(C)COc1cccc(-c2cc(C(=O)Nc3ccon3)c3ccccc3n2)c1	28µM	?	.
O=C(NN=C1C2CC3CC1CC(Cl)(C3)C2)c1ccccn1	-	-	-
CCOc1ccccc1C(=O)NCC(=O)O	?	-	-
CC1=CC(C)(C)Nc2ccc(OC(=O)CCN3C(=O)c4ccccc4C3=O)cc21	5.6µM	?	-
CC(=O)c1cccc(N(C(=O)CNC(=O)c2ccco2)C(C(=O)NCC2CCCO2)c2ccccc2)c1 (centres undefined)	-	-	.
O=C(CNC(=O)c1ccccc1F)NCCc1ccc(Cl)cc1	-	-	.
CC(=O)NC(c1ccc(C(C)C)cc1)c1ccc2cccnc2c1O (centres undefined)	2.82µM	3.55µM	.
SMILES	VP16 counter	RORg inh	KinaseGlo FLuc
S=C(NCCc1ccc(Cl)cc1)NCc1ccco1	-	11.2µM	-
Cc1cccc(C(=O)NC(=S)Nc2cccc3nc(C)ccc23)c1	10µM	7.1µM	.
O=C(CCCCCn1nnc2ccccc2c1=O)Nc1ccccc1F	-	-	.
CCOc1ccc(NC(=S)NC(=O)c2c(Br)cnn2C)c([N+](=O)[O-])c1	-	?	-
Cc1cccc(OCC(=O)NCCCNC(=O)c2ccncc2)c1	-	-	.
COc1ccc(C2C3=C(Nc4ncnn42)c2ccccc2CC3)cc1OC (centres undefined)	-	-	-
Clc1cccc(CSc2nccn2-c2ccccc2)c1	-	5µM	-
NC(=O)c1ccc(NC(=O)CS(=O)(=O)c2cn(CC(=O)N3CCCCC3)c3ccccc23)cc1	-	-	.
O=C1CS/C(=C/C(=O)c2ccccc2)N1	-	?	-
Cc1ccc(-c2n[nH]c(=S)n2/N=C/c2c(C)[nH]n(-c3ccccc3)c2=O)cc1	-	10µM	-
COc1ccc(NC2=NC3(CCCCC3)N=C(N)N2)cc1	-	-	-
Cc1cc(C)cc(NC(=O)C2CCCC2)c1	-	-	-
COc1ccc2c(c1)O/C(=C\c1sccc1C)C2=O	-	-	-
O=C(N/N=C/c1c[nH]c2c1ccc1ccccc12)c1ccc([N+](=O)[O-])cc1	-	-	-
COc1ccc(OCC(=O)N/N=C(\C)CC(=O)Nc2ccc(OC)cc2[N+](=O)[O-])cc1	-	?	-
Cc1ccc(NCc2ccc([N+](=O)[O-])s2)cc1	-	-	.
Cn1cc(Cl)c(C(=O)OCC(=O)Nc2ccc(S(N)(=O)=O)cc2)n1	-	-	.
c1ccc(-c2noc(-c3ccc4ccccc4c3)n2)cc1	25µM	3.5µM	-
Cc1cc2cc(CNC(=S)Nc3ccc(OC(F)(F)F)cc3)ccc2n1C	-	-	-
COc1cccc(NC(=O)CN2C(=O)NC(c3ccccc3)(c3ccccc3)C2=O)c1	-	-	.
CCOC(=O)CSc1nnc([C@H](CC(C)C)NC(=O)OC(C)(C)C)o1	-	12.6µM	-
Cc1cc([N+](=O)[O-])nn1CC(=O)NCCCN1CCOCC1	-	-	.
FC(F)(F)c1ccccc1NC(=S)Nc1ccccc1	-	?	.
CN(C)CCCN(C(=O)COc1ccccc1)c1nc2ccc(F)cc2s1	-	-	-
CN1c2ccccc2N(C)C1(C)c1cccc2ccccc12	?	-	-
SMILES	VP16 counter	RORg inh	KinaseGlo FLuc
O=C(NCC1CCCO1)c1ccc(OC2CCN(C(=O)C3CC3)CC2)cc1 (centres undefined)	?	?	-
Cc1cc(=O)n2[nH]c(-c3ccccc3)cc2n1	-	-	-
CCCCN(CCCC)S(=O)(=O)c1ccc(NC(=O)c2cccs2)cc1	-	-	-
Cc1cc(C)n2nc(C(=O)N/N=C/c3ccccc3Cl)nc2n1	-	-	-
O=C(CCN1C(=O)[C@@H]2Cc3ccccc3CN2C1=O)N[C@H](C(=O)O)c1ccccc1	-	-	.
Cc1cccc(C)c1OCCNC(=O)CCC(=O)c1ccccc1	?	-	-
Cc1ccc(C2=NN(C(=O)CCl)C(c3ccco3)C2)o1 (centres undefined)	?	11.2µM	.
CC(=O)NC(=S)NNC(=O)CCc1ccccc1	-	-	-
O=C(O)c1ccc(/C=N/NC(=O)C2CC2(c2ccccc2)c2ccccc2)cc1 (centres undefined)	-	-	-
Cc1ccc(C(=O)O)cc1[N+](=O)[O-]	-	-	.
O=C(CN1CCCC1)N/N=C/c1c(O)ccc2ccccc12	3.2µM	3.2µM	.
COc1ccc(NC(=O)c2cc(OCCCN(C)C)nn2Cc2ccccc2)cc1	-	-	.
Cc1ccc(C(=O)NCCc2ccccc2)cc1	3.98µM	4.47µM	.
CC(=O)N1c2ccc(S(=O)(=O)N3CCCCC3)cc2CC1C(=O)NCc1ccc(N(C)C)cc1 (centres undefined)	-	-	.
Cc1ccc(C)c(N2CCN(C(=O)CCCN3C(=S)NC(C)(C)CC3C)CC2)c1 (centres undefined)	4.5µM	5.6µM	-
O=C(NNC(=O)c1cccnc1SCc1cccc([N+](=O)[O-])c1)c1ccccn1	5µM	3.5µM	-

Bioassay records (PubChem)
